Test results reported in PubChem BioAssay AID1159580 (chemical genetic matrix, 2015).
Screen size: about 5,500 compounds; about 2,000 (36%) were called active. Inconclusive results (about 18%) are left out. Cut-off read from the data, not from the text of the source: active = normalized growth mostly below about 0.91 (no sharp cut-off); inconclusive = no clear call, values can overlap the other calls; inactive = mostly above about 0.92. The list shows a part of the results.

Assay: chemical genetic growth profiling, strain panel (AID 1159580);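 note: tested at 20 µM; growth read once vehicle control cultures reached saturation at 30 °C; 1 = growth at the plate median or of vehicle wells; lower values mean less growth of the strain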
Conditions: S. cerevisiae deletion strains, growth OD
[1] = locus YAL021C, strain ccr4, stronger effect = lower value
[2] = locus YAL026C, strain drs2, stronger effect = lower value
[3] = locus YAL030W, strain snc1, stronger effect = lower value
[4] = locus YBL061C, strain skt5, stronger effect = lower value
[5] = locus YBR009C, strain hhf1, stronger effect = lower value
[6] = locus YBR023C, strain chs3, stronger effect = lower value
[7] = locus YBR171W, strain sec66, stronger effect = lower value
[8] = locus YBR231C, strain swc5, stronger effect = lower value
[9] = locus YBR279W, strain paf1, stronger effect = lower value
[10] = locus YCL011C, strain gbp2, stronger effect = lower value
[11] = locus YCL016C, strain dcc1, stronger effect = lower value
[12] = locus YCL061C, strain MRC1, stronger effect = lower value
[13] = locus YCL069W, strain vba3, stronger effect = lower value
[14] = locus YCR088W, strain abp1, stronger effect = lower value
[15] = locus YDL005C, strain med2, stronger effect = lower value
[16] = locus YDL040C, strain nat1, stronger effect = lower value
[17] = locus YDR001C, strain nth1, stronger effect = lower value
[18] = locus YDR069C, strain doa4, stronger effect = lower value
[19] = locus YDR137W, strain rgp1, stronger effect = lower value
[20] = locus YDR159W, strain sac3, stronger effect = lower value
[21] = locus YDR297W, strain sur2, stronger effect = lower value
[22] = locus YDR334W, strain swr1, stronger effect = lower value
[23] = locus YDR335W, strain msn5, stronger effect = lower value
[24] = locus YDR392W, strain spt3, stronger effect = lower value
[25] = locus YEL003W, strain gim4, stronger effect = lower value
[26] = locus YEL037C, strain rad23, stronger effect = lower value
[27] = locus YEL061C, strain CIN8 (second series), stronger effect = lower value
[28] = locus YER015W, strain faa2, stronger effect = lower value
[29] = locus YER016W, strain bim1, stronger effect = lower value
[30] = locus YER111C, strain swi4, stronger effect = lower value
[31] = locus YER155C, strain BEM2 (second series), stronger effect = lower value
[32] = locus YFR010W, strain ubp6, stronger effect = lower value
[33] = locus YGL167C, strain pmr1, stronger effect = lower value
[34] = locus YGL173C, strain kem1, stronger effect = lower value
[35] = locus YGL227W, strain vid30, stronger effect = lower value
[36] = locus YGL240W, strain doc1, stronger effect = lower value
[37] = locus YGL253W, strain hxk2, stronger effect = lower value
[38] = locus YHR013C, strain ard1, stronger effect = lower value
[39] = locus YHR027C, strain rpn1, stronger effect = lower value
[40] = locus YHR142W, strain chs7, stronger effect = lower value
[41] = locus YJL092W, strain hpr5, stronger effect = lower value
[42] = locus YJL095W, strain BCK1 (second series), stronger effect = lower value
[43] = locus YJL115W, strain asf1, stronger effect = lower value
[44] = locus YJL129C, strain trk1, stronger effect = lower value
[45] = locus YJL154C, strain vps35, stronger effect = lower value
[46] = locus YJL164C, strain tpk1, stronger effect = lower value
[47] = locus YJL166W, strain qcr8, stronger effect = lower value
[48] = locus YJL187C, strain SWE1, stronger effect = lower value
[49] = locus YKL160W, strain elf1, stronger effect = lower value
[50] = locus YKR026C, strain gcn3, stronger effect = lower value
[51] = locus YKR091W, strain srl3, stronger effect = lower value
[52] = locus YLL001W, strain dnm1, stronger effect = lower value
[53] = locus YLL026W, stronger effect = lower value
[54] = locus YLL041C, strain sdh2, stronger effect = lower value
[55] = locus YLR027C, strain aat2, stronger effect = lower value
[56] = locus YLR221C, strain rsa3, stronger effect = lower value
[57] = locus YLR258W, strain gsy2, stronger effect = lower value
[58] = locus YLR262C, strain YPT6 (second series), stronger effect = lower value
[59] = locus YLR320W, strain mms22, stronger effect = lower value
[60] = locus YLR342W, strain FKS1, stronger effect = lower value
[61] = locus YLR357W, strain rsc2, stronger effect = lower value
[62] = locus YLR370C, strain arc18, stronger effect = lower value
[63] = locus YLR384C, strain iki3, stronger effect = lower value
[64] = locus YML120C, strain ndi1, stronger effect = lower value
[65] = locus YMR125W, strain sto1, stronger effect = lower value
[66] = locus YMR129W, stronger effect = lower value
[67] = locus YMR205C, strain PFK2, stronger effect = lower value
[68] = locus YMR231W, strain pep5, stronger effect = lower value
[69] = locus YNL071W, strain lat1, stronger effect = lower value
[70] = locus YNL209W, strain ssb2, stronger effect = lower value
[71] = locus YNL248C, strain rpa49, stronger effect = lower value
[72] = locus YNL322C, strain KRE1 (second series), stronger effect = lower value
[73] = locus YNR049C, strain mso1, stronger effect = lower value
[74] = locus YOR001W, strain rrp6, stronger effect = lower value
[75] = locus YOR070C, strain gyp1, stronger effect = lower value
[76] = locus YOR080W, strain dia2, stronger effect = lower value
[77] = locus YOR083W, strain WHI5, stronger effect = lower value
[78] = locus YOR106W, strain vam3, stronger effect = lower value
[79] = locus YOR265W, strain rbl2, stronger effect = lower value
[80] = locus YOR270C, strain vph1, stronger effect = lower value
[81] = locus YOR290C, strain snf2, stronger effect = lower value
[82] = locus YPL051W, strain arl3, stronger effect = lower value
[83] = locus YPL078C, strain atp4, stronger effect = lower value
[84] = locus YPL106C, strain sse1, stronger effect = lower value
[85] = locus YPL240C, strain hsp82, stronger effect = lower value

Measured: normalized growth

O=c1cc(-c2cccc(O)c2)oc2ccc(O)cc12
active: [19] 0.778 | [56] 0.894 | [58] 0.804 | [84] 0.827
inactive: [1] 0.959 | [2] 0.946 | [3] 0.957 | [4] 0.952 | [5] 0.934 | [6] 0.947 | [7] 0.956 | [8] 0.939 | [9] 0.962 | [10] 0.933 | [11] 0.952 | [12] 0.949 | [13] 0.969 | [14] 0.962 | [15] 0.951 | [16] 0.971 | [17] 0.943 | [18] 0.946 | [20] 0.975 | locus YDR195W, strain ref2 1.06 | [21] 0.953 | [22] 0.924 | [23] 0.938 | [24] 0.873 | [25] 0.943 | [26] 0.964 | [27] 0.951 | [28] 0.936 | [29] 0.944 | [30] 0.956 | [31] 0.925 | [32] 0.962 | [33] 0.942 | [34] 0.941 | [35] 0.953 | [36] 0.91 | [37] 0.952 | [38] 0.953 | [39] 0.955 | [40] 0.885 | [41] 0.953 | [42] 0.942 | [43] 0.947 | [44] 0.903 | [45] 0.962 | [46] 0.947 | [47] 0.95 | [48] 0.936 | [49] 0.936 | [50] 0.948 | [51] 0.952 | [52] 0.945 | [53] 0.947 | [54] 0.951 | [55] 0.938 | [57] 0.939 | [59] 0.923 | [60] 0.983 | [61] 0.906 | [62] 0.933 | [63] 0.951 | [64] 0.952 | locus YMR058W, strain fet3, stronger effect = lower value 0.942 | [65] 0.959 | [66] 0.983 | [67] 0.944 | [68] 0.958 | [69] 0.958 | [70] 0.945 | [71] 0.931 | [72] 0.958 | [73] 0.942 | [74] 0.948 | [75] 0.964 | [76] 0.93 | [77] 0.928 | [78] 0.933 | [79] 0.958 | [80] 0.865 | [81] 0.893 | [82] 0.92 | [83] 0.956 | [85] 0.952

O=c1cc(-c2ccc(O)c(O)c2)oc2ccccc12
active: [18] 0.893 | [78] 0.867
inactive: [1] 0.999 | [2] 0.964 | [3] 0.986 | [4] 0.965 | [5] 0.933 | [6] 0.961 | [7] 0.97 | [8] 0.924 | [9] 0.977 | [10] 0.956 | [11] 0.969 | [12] 0.965 | [13] 0.996 | [14] 0.997 | [15] 0.998 | [16] 0.989 | [17] 0.994 | [19] 0.985 | [20] 0.971 | locus YDR195W, strain ref2 1.02 | [21] 0.971 | [22] 0.976 | [23] 0.995 | [24] 0.954 | [25] 0.946 | [26] 0.984 | [27] 0.989 | [28] 0.955 | [29] 0.991 | [30] 0.962 | [31] 0.926 | [32] 0.947 | [33] 0.98 | [34] 0.936 | [35] 0.991 | [36] 1.01 | [37] 0.963 | [38] 0.983 | [39] 0.966 | [40] 0.962 | [41] 0.983 | [42] 0.976 | [43] 0.991 | [44] 0.978 | [45] 0.996 | [46] 0.942 | [47] 0.932 | [48] 0.982 | [49] 0.974 | [50] 0.972 | [51] 1 | [52] 0.965 | [53] 0.987 | [54] 0.99 | [55] 0.943 | [56] 0.927 | [57] 0.967 | [58] 0.934 | [59] 0.943 | [60] 0.961 | [61] 0.927 | [62] 0.993 | [63] 0.981 | [64] 0.978 | [65] 0.991 | [66] 0.99 | [67] 0.982 | [68] 0.961 | [69] 0.965 | [70] 0.932 | [71] 0.986 | [72] 0.989 | [73] 0.992 | [74] 0.928 | [75] 0.956 | [76] 0.986 | [77] 0.959 | [79] 1.01 | [80] 0.83 | [81] 0.968 | [82] 0.926 | [83] 0.985 | [84] 0.938 | [85] 0.99
